Test results as given in paper PMC7862700, “An all-to-all approach to the identification of sequence-specific readers for epigenetic DNA modifications on cytosine”.

Key:
Test in all cases: DAPPL (digital affinity profiling via proximity ligation, sequencing); 10 mM Tris-HCl pH 7.5, 50 mM NaCl, 1 mM DTT, 4% glycerol, room temperature, 30 min; GST-TFs on glutathione beads, 16-mer random dsDNA library, 0.1% formaldehyde crosslink after washing; high values mean tight binding
Conditions in all cases: protein: recombinant; tags: N-terminal GST; dsDNA, one strand shown
[1] = biological target: ETV1 (Homo sapiens, UniProt P50549 1-477)
ETV1, sequence (P50549 whole entry, the tested form may be a part): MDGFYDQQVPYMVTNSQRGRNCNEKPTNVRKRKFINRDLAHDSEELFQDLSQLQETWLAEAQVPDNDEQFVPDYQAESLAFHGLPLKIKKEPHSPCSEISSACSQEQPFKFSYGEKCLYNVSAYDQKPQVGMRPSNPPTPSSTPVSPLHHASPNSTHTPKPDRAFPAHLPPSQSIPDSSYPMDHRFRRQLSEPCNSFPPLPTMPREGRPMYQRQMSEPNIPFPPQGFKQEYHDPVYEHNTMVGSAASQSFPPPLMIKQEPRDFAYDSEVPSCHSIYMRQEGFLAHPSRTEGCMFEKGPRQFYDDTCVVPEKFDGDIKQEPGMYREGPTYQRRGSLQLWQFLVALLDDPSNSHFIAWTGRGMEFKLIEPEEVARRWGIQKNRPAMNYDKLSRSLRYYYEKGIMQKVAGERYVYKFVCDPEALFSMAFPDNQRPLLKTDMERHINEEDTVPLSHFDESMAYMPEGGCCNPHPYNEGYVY
In short: (§1)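 Binding signal is each hexamer's read frequency for a factor divided by its frequency in the tag-only sample. The factors were GST-fused human transcription factors from yeast, captured on glutathione beads, DNA-barcoded and pooled with that sample. Pools were incubated with 200 nmole of a random double-stranded 16-mer DNA library in Tris/NaCl/DTT/glycerol buffer at room temperature for 30 min, then washed, crosslinked with 0.1% formaldehyde, proximity-ligated with BsaI/T4 ligase (1 h, 37 °C), PCR-amplified and sequenced on an Illumina NextSeq500.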

[2] = biological target: T1, ERF (Homo sapiens, UniProt P50548 1-548)
T1 sequence: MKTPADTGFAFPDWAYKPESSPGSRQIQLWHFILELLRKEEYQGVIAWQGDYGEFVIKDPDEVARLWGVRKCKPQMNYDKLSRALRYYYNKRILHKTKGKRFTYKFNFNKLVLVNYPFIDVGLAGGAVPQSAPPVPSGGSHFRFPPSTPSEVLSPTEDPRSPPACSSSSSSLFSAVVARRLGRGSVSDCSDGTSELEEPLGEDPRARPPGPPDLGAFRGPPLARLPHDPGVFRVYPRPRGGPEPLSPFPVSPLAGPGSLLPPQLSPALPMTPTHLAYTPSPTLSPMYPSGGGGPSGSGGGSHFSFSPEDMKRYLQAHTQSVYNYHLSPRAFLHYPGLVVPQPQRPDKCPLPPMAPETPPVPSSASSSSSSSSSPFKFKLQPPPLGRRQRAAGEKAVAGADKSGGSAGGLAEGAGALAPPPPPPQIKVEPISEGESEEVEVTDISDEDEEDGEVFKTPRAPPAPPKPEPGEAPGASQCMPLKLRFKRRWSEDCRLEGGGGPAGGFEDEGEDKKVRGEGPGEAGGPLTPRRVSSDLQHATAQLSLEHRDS
In short: as §1

[3] = biological target: T2, ETV3L (Homo sapiens, UniProt Q6ZN32 1-361)
T2 sequence: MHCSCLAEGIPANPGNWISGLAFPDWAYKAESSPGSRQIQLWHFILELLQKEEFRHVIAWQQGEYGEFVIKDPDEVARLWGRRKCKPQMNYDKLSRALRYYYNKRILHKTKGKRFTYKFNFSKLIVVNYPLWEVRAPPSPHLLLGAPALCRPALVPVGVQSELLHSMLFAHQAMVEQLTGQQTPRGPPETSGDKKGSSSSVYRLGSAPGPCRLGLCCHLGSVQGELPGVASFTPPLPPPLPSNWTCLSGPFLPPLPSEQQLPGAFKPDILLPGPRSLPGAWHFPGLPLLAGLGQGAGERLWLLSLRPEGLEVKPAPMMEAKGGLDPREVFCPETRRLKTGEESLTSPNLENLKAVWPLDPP
In short: as §1

[4] = biological target: T3, ETS2 (Homo sapiens, UniProt P15036 1-469)
T3 sequence: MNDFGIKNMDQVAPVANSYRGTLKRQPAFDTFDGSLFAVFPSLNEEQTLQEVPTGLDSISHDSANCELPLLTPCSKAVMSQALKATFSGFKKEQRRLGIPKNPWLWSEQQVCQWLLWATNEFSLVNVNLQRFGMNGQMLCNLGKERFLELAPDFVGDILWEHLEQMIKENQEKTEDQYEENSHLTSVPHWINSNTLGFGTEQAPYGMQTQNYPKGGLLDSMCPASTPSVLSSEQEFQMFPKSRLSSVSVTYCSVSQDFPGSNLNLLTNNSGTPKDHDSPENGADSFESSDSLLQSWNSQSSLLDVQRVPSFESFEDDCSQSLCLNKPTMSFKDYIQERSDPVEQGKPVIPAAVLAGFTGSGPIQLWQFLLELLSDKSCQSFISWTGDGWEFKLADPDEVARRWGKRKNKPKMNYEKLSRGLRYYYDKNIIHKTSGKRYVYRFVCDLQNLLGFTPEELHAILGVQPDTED
In short: as §1

[5] = biological target: T4, SPDEF (Homo sapiens, UniProt O95238 1-335)
T4 sequence: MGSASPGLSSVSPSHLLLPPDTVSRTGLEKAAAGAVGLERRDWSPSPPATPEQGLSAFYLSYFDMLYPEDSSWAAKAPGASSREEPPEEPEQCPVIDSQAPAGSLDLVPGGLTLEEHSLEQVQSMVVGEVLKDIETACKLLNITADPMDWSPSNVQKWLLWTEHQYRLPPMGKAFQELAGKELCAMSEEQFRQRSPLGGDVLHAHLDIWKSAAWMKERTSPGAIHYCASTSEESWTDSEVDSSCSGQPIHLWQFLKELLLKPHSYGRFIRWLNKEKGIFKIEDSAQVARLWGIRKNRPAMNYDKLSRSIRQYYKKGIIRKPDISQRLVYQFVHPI
In short: as §1

[6] = biological target: T5, ETV7 (Homo sapiens, UniProt Q9Y603 1-341)
T5 sequence: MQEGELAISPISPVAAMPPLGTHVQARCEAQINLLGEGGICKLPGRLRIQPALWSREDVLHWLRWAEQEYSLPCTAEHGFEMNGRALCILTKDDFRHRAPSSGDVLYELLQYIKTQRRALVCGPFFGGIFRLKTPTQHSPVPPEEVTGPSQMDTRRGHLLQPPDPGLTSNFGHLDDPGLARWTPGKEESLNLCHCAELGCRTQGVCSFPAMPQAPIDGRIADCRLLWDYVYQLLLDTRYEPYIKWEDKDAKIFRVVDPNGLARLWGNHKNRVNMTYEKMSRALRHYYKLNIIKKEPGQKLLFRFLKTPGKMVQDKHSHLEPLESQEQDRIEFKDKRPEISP
In short: as §1

[7] = biological target: T6, ELF5 (Homo sapiens, UniProt Q9UKW6-2 1-255)
T6 sequence: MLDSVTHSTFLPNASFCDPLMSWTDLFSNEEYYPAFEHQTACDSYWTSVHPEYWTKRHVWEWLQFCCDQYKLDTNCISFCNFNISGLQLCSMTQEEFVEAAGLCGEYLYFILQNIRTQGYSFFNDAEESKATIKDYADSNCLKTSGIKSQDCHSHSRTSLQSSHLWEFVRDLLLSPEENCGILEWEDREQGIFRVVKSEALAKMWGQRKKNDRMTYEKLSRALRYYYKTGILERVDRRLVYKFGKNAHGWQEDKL
In short: as §1

[8] = biological target: T7, ETV3 (Homo sapiens, UniProt P41162-2 1-143)
T7 sequence: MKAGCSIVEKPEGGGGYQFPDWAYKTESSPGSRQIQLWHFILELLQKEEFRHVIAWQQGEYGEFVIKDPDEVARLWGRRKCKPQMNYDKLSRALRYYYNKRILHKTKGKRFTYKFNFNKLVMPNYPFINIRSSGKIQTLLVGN
In short: as §1

[9] = biological target: ETV6 (Homo sapiens, UniProt P41212 1-452)
ETV6, sequence (P41212 whole entry): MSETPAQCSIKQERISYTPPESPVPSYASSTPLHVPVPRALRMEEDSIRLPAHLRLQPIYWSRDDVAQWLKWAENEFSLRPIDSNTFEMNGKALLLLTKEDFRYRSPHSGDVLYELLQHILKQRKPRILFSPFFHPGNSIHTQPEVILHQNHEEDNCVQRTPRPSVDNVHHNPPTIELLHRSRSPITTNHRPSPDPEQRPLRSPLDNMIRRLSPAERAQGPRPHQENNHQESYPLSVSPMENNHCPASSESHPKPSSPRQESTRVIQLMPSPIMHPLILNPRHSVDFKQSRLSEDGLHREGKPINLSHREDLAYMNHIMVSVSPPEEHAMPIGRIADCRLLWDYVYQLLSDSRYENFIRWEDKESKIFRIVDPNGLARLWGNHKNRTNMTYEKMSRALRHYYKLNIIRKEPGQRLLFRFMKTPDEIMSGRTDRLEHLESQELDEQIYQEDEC
In short: as §1

CTGATC
binding signal [1]: 1.43 fold enrichment (6-mer frequency, TF over GST control)
binding signal [2]: 1.52 fold enrichment (6-mer frequency, TF over GST control)
binding signal [3]: 1.36 fold enrichment (6-mer frequency, TF over GST control)
binding signal [4]: 1.42 fold enrichment (6-mer frequency, TF over GST control)
binding signal [5]: 1.33 fold enrichment (6-mer frequency, TF over GST control)
binding signal [6]: 1.35 fold enrichment (6-mer frequency, TF over GST control)
binding signal [7]: 1.32 fold enrichment (6-mer frequency, TF over GST control)
binding signal [8]: 1.36 fold enrichment (6-mer frequency, TF over GST control)
binding signal [9]: 1.23 fold enrichment (6-mer frequency, TF over GST control)
